Test [1] is described as follows: inhibitors of TNFa-induced NFkB p65 translocation, primary screen, imaging, HUVEC, MLSMR starter and 10KST1 sets (AID 438;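 active means inhibition above 20% together with a positive visual image hit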;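 further: compound added about 3h40 before a 20 min TNFalpha stimulation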;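 on inhibition: signal is the nuclear over cytoplasmic p65 intensity ratio per well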). Particulars: HUVEC TNFa-induced p65 nuclear translocation; cell count: measured here: nuclei count (cytotoxicity indicator), at 2.08 µM; inhibition: at 2 µM, stronger effect = higher value, 0% TNFa-plus-vehicle, 100% no-TNFa wells.
The nature of test [2]: reduction of polyQ htt aggregates in cells – imaging, exon1htt(103Q)mCFP cells, high-content imaging, primary screen (AID 483;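 active means visual image review flags a hit and inhibition of aggregation exceeds 20%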;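 further: compound exposure lasted 3 days before fixation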;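 on nuclei count: percent of the per-plate median nuclei count of sample wells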). Particulars: exon1htt(103Q)mCFP cell line, aggregate imaging, at 2 µM; inhibition of aggregation: stronger effect = higher value; nuclei count: measured here: cell count, toxicity.
Test [3] is described as follows: endothelial E-selectin expression blockers – imaging, HUVEC, immunofluorescence, MLSMR starter and 10KST1 sets, primary screen (AID 487).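 On inhibition: signal is fraction of cell area covered by stained E-selectin grains.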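 On nuclei count: 100% = median nuclei count of all wells on the same plate.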 The conditions noted are these: HUVEC TNFalpha-induced E-selectin immunofluorescence imaging, at 2 µM; inhibition: stronger effect = higher value; nuclei count: measured here: cell number, toxicity.
The target in test [4] is Voltage-gated potassium channel subunit beta-2 (Rattus norvegicus) (UniProt P62483). Kind of test: inhibitors of rat Kvbeta2 reductase activity – biochemical, NADPH fluorescence, primary screen (AID 622;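 active means fluorescence slope higher than the sample average by over 3 SD, cut at about -0.22 in these data, passing the limit was not always enough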;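 further: slope of raw intensity against log time taken from 70 to 1610 s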). Particulars: recombinant KvBeta, 4-cyanobenzaldehyde reduction, at 10 µM, stronger effect = higher value.
Test [5] shares this target. The experiment in a line: enhancers of rat Kvbeta2 NADPH turnover – biochemical, NADPH fluorescence, primary screen (AID 623;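 active means NADPH fluorescence slope more negative than the mean of all samples by about 3 SD, 99.7% confidence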;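 further: fluorescence intensity change per second fitted from 20 to 320 s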). The conditions noted are these: Recombinant KvBeta, NADPH fluorescence decrease slope, 10 min; at 10 µM; stronger effect = lower value.
The target in test [6] is Alpha-2C adrenergic receptor (Homo sapiens) (UniProt P18825). Kind of test: compounds altering alpha2C-coupled GIRK flux – cell-based, HEK293 alpha2C/GIRK1/2, thallium flux, primary screen (AID 624;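 active means fluorescence slope after compound addition differing from the mean of all screened samples at 99.7% confidence, in either direction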;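 further: slope of fluorescence ratio to pre-addition baseline per second over 15 to 24 s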). The conditions noted are these: thallium flux BTC fluorescence, at 10 µM, actives lie on both sides.
The nature of test [7]: blockers of RIG-like receptor reporter activation – cell-based, Sendai virus stimulus, luciferase, 10K MLSCN set, TLR/RLR signaling modifier project, primary screen (AID 602276;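 active means inhibition at or above 50% at 10 µM; inactive means inhibition below 50%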;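 further: firefly luciferase from ISG56 promoter only with Renilla not read in this screen; 0% = Sendai virus plus DMSO and 100% = medium plus DMSO without virus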). The conditions noted are these: HEK293 RL24 IRF3 luciferase reporter, at 10 µM, stronger effect = higher value.
Test [8] in a line: TLR3 IRF3 reporter activation blockers – cell-based, poly I:C stimulus, luciferase, 10K MLSCN set, primary screen (AID 602277;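 active means inhibition of the reporter signal at or above 50%; inactive means inhibition below 50%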). Particulars: HEK293-TLR3 RL24 IRF3 luciferase reporter, at 10 µM, stronger effect = higher value. On the technique in general: In a reporter assay the amount or activity of a reporter protein is the signal.

Here are results for 14 molecules from PubChem BioAssay.

SMILES strings stand for the structures. Calls of active or inactive are those of the source.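 How the source made its calls, unless noted: active means visually confirmed hit in the image check and inhibition above 20%; inconclusive means visually confirmed hit but inhibition not above 20%; inactive means no visual hit in the image check.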

Chain of Alpha-2C adrenergic receptor (Homo sapiens) (P18825 whole entry, looked up): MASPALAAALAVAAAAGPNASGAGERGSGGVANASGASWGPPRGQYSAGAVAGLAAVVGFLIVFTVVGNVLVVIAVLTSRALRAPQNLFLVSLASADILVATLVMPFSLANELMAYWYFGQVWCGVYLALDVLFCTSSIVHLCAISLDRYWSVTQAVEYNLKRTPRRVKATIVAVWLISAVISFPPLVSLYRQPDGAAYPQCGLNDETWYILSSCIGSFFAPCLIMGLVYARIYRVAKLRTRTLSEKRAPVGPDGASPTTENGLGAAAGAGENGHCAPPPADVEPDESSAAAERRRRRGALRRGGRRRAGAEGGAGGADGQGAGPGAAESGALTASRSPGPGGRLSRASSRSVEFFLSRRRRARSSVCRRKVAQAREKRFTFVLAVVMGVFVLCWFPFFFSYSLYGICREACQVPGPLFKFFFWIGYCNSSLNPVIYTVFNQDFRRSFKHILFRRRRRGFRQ
Chain of Voltage-gated potassium channel subunit beta-2 (Rattus norvegicus) (P62483 whole entry, looked up): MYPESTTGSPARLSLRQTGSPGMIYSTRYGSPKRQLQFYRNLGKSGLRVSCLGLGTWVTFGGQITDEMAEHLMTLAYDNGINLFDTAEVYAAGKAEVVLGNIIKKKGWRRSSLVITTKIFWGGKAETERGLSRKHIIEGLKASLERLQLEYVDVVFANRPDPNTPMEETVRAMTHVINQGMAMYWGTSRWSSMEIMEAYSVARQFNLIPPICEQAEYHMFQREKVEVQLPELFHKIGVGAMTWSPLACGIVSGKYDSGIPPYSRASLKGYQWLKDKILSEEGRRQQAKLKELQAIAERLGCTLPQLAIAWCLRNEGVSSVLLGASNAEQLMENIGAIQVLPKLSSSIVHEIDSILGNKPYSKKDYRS

One may read the inhibition as the change of the read-out against control, counted positive when it falls. On to `O=C(O)C1C2CCC(O2)C1C(=O)NCCC1=CCCCC1` (centres undefined), for which the cell count in test [1] turned out to be 465. The inhibition in test [1] was 10.4% (inactive); in test [3], -112% (inactive); in test [7] it was 1.86% (inactive); in test [8] it was 13.6% (inactive). Also, the inhibition of aggregation in test [2] was -18.3% (inactive). Besides, the nuclei count was 105% in test [2] and 117% in test [3]. In addition, the fluorescence slope in test [4] was -0.331 (inactive). Besides, in test [5], the NADPH fluorescence slope was -5.8e-05 (inactive). The slope in test [6] was 0.0055 (inactive).
Consider `COc1ccc(-c2cc(C(F)(F)F)nc(N3CCN(c4ccc(F)cc4)CC3)n2)cc1OC`, for which the cell count in test [1] was determined as 827. In addition, the inhibition in test [1] is -10.7% (inactive); in test [3], -107% (inactive); in test [7] it was -20.5% (inactive); in test [8], -7.7% (inactive). Further, the inhibition of aggregation in test [2] was -2.4% (inactive). Also, the nuclei count was determined as 105% in test [2] and 122% in test [3]. For the same molecule, in test [4], the fluorescence slope is -0.52 (inactive). The NADPH fluorescence slope in test [5] is 2.2e-05 (inactive). Besides, the slope in test [6] was 0.00763 (inactive).
As for `CN=C(Nc1cc(C)nn1-c1ccccc1)c1ccccc1`, the cell count in test [1] came to 455. Moreover, the inhibition was 0.5% (inactive) in test [1], 23% (inactive) in test [3], 12.8% (inactive) in test [7] and 17.1% (inactive) in test [8]. In test [2], the inhibition of aggregation was -5.8% (inactive). Moreover, the figures for the nuclei count in test [2] and in test [3] were 114% and 90.5%, respectively. Further, the fluorescence slope in test [4] was -0.519 (inactive). Besides, the NADPH fluorescence slope in test [5] is -2.6e-05 (inactive). In addition, the slope in test [6] was 0.00474 (inactive).
Take `CCOC(=O)N1CCC(NC(=O)C2CCN(S(=O)(=O)c3cccc4cccnc34)CC2)CC1`: the cell count in test [1] was determined as 595. In addition, the inhibition is 1.8% (inactive) in test [1], 9.6% (inactive) in test [3], 12% (inactive) in test [7] and 35.6% (inactive) in test [8]. The inhibition of aggregation in test [2] was -71.5% (inactive). The nuclei count was 11.3% in test [2] and 107% in test [3]. The fluorescence slope in test [4] was -0.558 (inactive). The NADPH fluorescence slope in test [5] is -2.8e-05 (inactive). In addition, the slope in test [6] is 0.00729 (inactive).
Consider `CCN(CC)S(=O)(=O)c1ccc2c(c1)nc(SCC(=O)NC1CC1)n2-c1ccccc1OC`, for which the cell count in test [1] turned out to be 531. In addition, the inhibition in test [1] was -14.3% (inactive); in test [3] it was -137% (inactive); in test [7] it was 14.2% (inactive); in test [8] it was 48.2% (inactive). Moreover, in test [2], the inhibition of aggregation is 9.5% (inactive). The nuclei count in test [2] amounted to 109%; in test [3], 125%. The fluorescence slope in test [4] was -0.598 (inactive). The NADPH fluorescence slope in test [5] was -7.2e-06 (inactive). For the same molecule, the slope in test [6] was 0.00577 (inactive).
`COc1cccc(-c2nnc(NC(=O)c3ccccc3Br)o2)c1`: the cell count in test [1] was determined as 718. In addition, the inhibition was -6.9% (inactive) in test [1], -17.4% (inactive) in test [3], 4.13% (inactive) in test [7] and 17.2% (inactive) in test [8]. Besides, in test [2], the inhibition of aggregation was -5.7% (inactive). The nuclei count in test [2] was 110%; in test [3], 117%. Also, the fluorescence slope in test [4] is -0.421 (inactive). Besides, in test [5], the NADPH fluorescence slope was -3.3e-05 (inactive). Further, the slope in test [6] is 0.00691 (inactive).
On to `CCc1nnc2c3cnn(-c4ccccc4)c3ncn12`, for which, in test [1], the cell count was 402. Moreover, the inhibition was -2.9% (inactive) in test [1], -25.5% (inactive) in test [3], -19% (inactive) in test [7] and -77% (inactive) in test [8]. In addition, in test [2], the inhibition of aggregation was -11.8% (inactive). Also, the nuclei count came to 103% in test [2] and 125% in test [3]. Besides, the fluorescence slope in test [4] was -0.616 (inactive). The NADPH fluorescence slope in test [5] was 7.6e-06 (inactive). For the same molecule, in test [6], the slope was 0.00633 (inactive).
Regarding `COc1ccc(-c2nc(C#N)c(N3CCOCC3)o2)cc1OC`, the cell count in test [1] is 257. Further, the inhibition in test [1] is -4.8% (inactive); in test [3], -16.3% (inactive); in test [7] it was 9.75% (inactive); in test [8], -1.53% (inactive). The inhibition of aggregation in test [2] was 30.6% (active). Besides, the nuclei count turned out to be 92.9% in test [2] and 98.5% in test [3]. Moreover, the fluorescence slope in test [4] is -0.341 (inactive). Besides, the NADPH fluorescence slope in test [5] is -1.9e-05 (inactive). The slope in test [6] is 0.00341 (inactive).
As for `Cc1cccc(N2C(=O)CC(N(C(=O)c3ccco3)c3cccc(C)c3)C2=O)c1` (centres undefined), the cell count in test [1] came to 641. Further, the inhibition in test [1] is -9.3% (inactive); in test [3], -156% (inactive); in test [7], 13.6% (inactive); in test [8], 19% (inactive). For the same molecule, in test [2], the inhibition of aggregation is -5.2% (inactive). Further, the nuclei count in test [2] was 99%; in test [3] it was 102%. Moreover, the fluorescence slope in test [4] was -0.504 (inactive). In addition, in test [5], the NADPH fluorescence slope was -5.1e-05 (inactive). In test [6], the slope was 0.00488 (inactive).
Turning to `Cc1cccc(-n2ncc3c(NCCCn4ccnc4)ncnc32)c1`, in test [1], the cell count was determined as 604. Besides, the inhibition in test [1] was 1.3% (inactive); in test [3], -29.8% (inactive); in test [7] it was -63.1% (inactive); in test [8] it was -121% (inactive). Also, the inhibition of aggregation in test [2] was 30.9% (inactive). Also, the nuclei count in test [2] came out at 99.7%; in test [3] it was 119%. Besides, the fluorescence slope in test [4] was -0.45 (inactive). Also, in test [5], the NADPH fluorescence slope is -4.7e-05 (inactive). For the same molecule, the slope in test [6] is 0.00546 (inactive).
As for `COc1ccccc1-c1nnc(SCc2ccccn2)n1C`, the cell count in test [1] came to 307. Besides, the inhibition in test [1] was 7.6% (inactive); in test [3], -25.6% (inactive); in test [7], -14.7% (inactive); in test [8], -10.3% (inactive). In test [2], the inhibition of aggregation was -5.8% (inactive). The nuclei count amounted to 97.6% in test [2] and 104% in test [3]. The fluorescence slope in test [4] was -0.581 (inactive). The NADPH fluorescence slope in test [5] was 0.000106 (inactive). Also, in test [6], the slope is 0.0056 (inactive).
As for `CC1=Nn2c(nnc2-c2ccccn2)SC1`, in test [1], the cell count was 378. In addition, the inhibition in test [1] was 4.8% (inactive); in test [3], -158% (inactive); in test [7], 7.81% (inactive); in test [8], 11.5% (inactive). Besides, the inhibition of aggregation in test [2] is -0.1% (inactive). Moreover, the figures for the nuclei count in test [2] and in test [3] were 68.5% and 198%, respectively. Further, the fluorescence slope in test [4] is -0.443 (inactive). In addition, the NADPH fluorescence slope in test [5] is -4.3e-05 (inactive). Besides, in test [6], the slope was 0.00557 (inactive).
Consider `COc1ccc(NC(=O)CSc2nc3c(c(=O)n2-c2ccccc2OC)SCC3)cc1`, for which, in test [1], the cell count was 726. In addition, the inhibition is -6.7% (inactive) in test [1], -25.6% (inactive) in test [3], 4.03% (inactive) in test [7] and 31% (inactive) in test [8]. Moreover, the inhibition of aggregation in test [2] is -10.4% (inactive). Also, the values for the nuclei count in test [2] and in test [3] were 107% and 106%, respectively. In test [4], the fluorescence slope is -0.568 (inactive). Also, the NADPH fluorescence slope in test [5] is -5.1e-05 (inactive). In addition, the slope in test [6] is 0.00646 (inactive).
For `COc1ccc(C2c3c(oc4ccccc4c3=O)C(=O)N2c2ccc(C)cn2)cc1OC` (centres undefined), in test [1], the cell count worked out at 865. In addition, the inhibition is 0% (inactive) in test [1], -34.6% (inactive) in test [3], -0.686% (inactive) in test [7] and -4.49% (inactive) in test [8]. Further, the inhibition of aggregation in test [2] was -13.4% (inactive). In addition, the nuclei count was 75% in test [2] and 103% in test [3]. Moreover, the fluorescence slope in test [4] is -0.605 (inactive). The NADPH fluorescence slope in test [5] was 6.8e-06 (inactive). In test [6], the slope is 0.00601 (inactive).
